From PubChem
HT1080 IDH1KD tx – kills HT-1080 cells with IDH1 knockdown; HT-1080 IDH1 knockdown viability, ATP luminescence, 48 h; Potency, µM (series often up to 46.1 µM), without a hit: at the top dose activity, negative = toxicity, hits mostly cytotoxic; 2% of 360,000 active; AID 686971;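 further: 0% = DMSO wells and -100% = cell-free medium wells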
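IDH1KD HT-1080 cells, 750/well, RPMI + 5% FBS; compound pinned after 2 h settling; 48 h, 37 °C; CellTiter-Glo luminescence; % activity normalised to DMSO and no-cell wells; curves fitted, classed by r2 and efficacy.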
KB-V1 MDR tox – kills drug-selected multidrug resistant KB-V1 cells | Potency, µM (top dose mostly 46.1 µM), most hits filed as cytotoxic | 3.4% of 400,000 active | KB-V1 MDR cells viability, CellTiter-Glo, 72 h; further: nearly all actives have a fitted effect of over 60% in size
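Compound-treated KB-V1 multidrug-resistant cells, 72 h, 37 degrees C; viability by CellTiter-Glo. Fitted qHTS curves give the values.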
DT40 TDP1 no CPT – qHTS for Inhibitors of human tyrosyl-DNA phosphodiesterase 1 (TDP1): qHTS in cells in absence of CPT; DT40 Tdp1-/- hTDP1 cells, no CPT, ATP luminescence, 48 h; Potency, µM (series often up to 46.2 µM), without a hit: top-dose activity change, negative = growth inhibition, usual class: inhibitors; 15% of 420,000 active; further: nearly all actives have a fitted effect of over 55% in size
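Readout: luminescence from CellTiter-Glo after 30 min in the dark at RT. Cells: DT40 Tdp1-/- with stable hTDP1, 400/well. Exposure: compounds alone, ≥48 hr, 37 °C.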
KB-3-1 cytotox – kills parental KB-3-1 adenocarcinoma cells. KB-3-1 viability, CellTiter-Glo ATP luminescence, 72 h. Potency, µM (titrated, usually from 46.1 µM), hits mostly cytotoxic. 1.4% of 400,000 active. AID 1347075; further: nearly all actives have a fitted effect of over 60% in size
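Using CellTiter-Glo luminescence, growth of non-resistant KB-3-1 adenocarcinoma cells is assessed 72 h after pin-tool compound addition at 37 °C. Normalized responses across the concentration series yield fitted curves.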
DT40 TDP1 CPT – growth inhibition of DT40 Tdp1-/-;hTDP1 cells with camptothecin (screen for TDP1 inhibitors) | AID 686979 | Potency, µM (highest dose often 46.2 µM), for the others: top-dose activity change, negative = growth inhibition, most hits filed as inhibitors | chicken DT40 Tdp1-/-;hTDP1 cells + 20 nM CPT, ATP luminescence, 48 h | 12% of 420,000 active; further: nearly all actives have a fitted effect of over 55% in size
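Chicken DT40 Tdp1-/- cells complemented with human TDP1, 400 cells/well, exposed to compounds plus 20 nM camptothecin for at least 48 h at 37 C; viability read as ATP content by CellTiter-Glo luminescence.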
HT1080NT lethal – kills 2HG-producing HT-1080-NT fibrosarcoma cells; AID 686970; Potency, µM (titrated, usually from 46.1 µM), inactives show at the highest dose activity, negative = less viability, usual class: cytotoxic; HT-1080-NT fibrosarcoma viability, CellTiter-Glo ATP luminescence, 48 h; 1.6% of 360,000 active;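 further: NT is the 2HG producing partner of a matched IDH1 knockdown line; 0% = DMSO-treated cells and -100% = media-only wells without cells; nearly all actives have a fitted effect of over 55% in size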
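Compounds were tested in concentration-response format on HT-1080-NT cells for 48 hours at 37 degrees C. Cell viability came from CellTiter-Glo luminescence; curves were classified by r2, response magnitude and activity.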
Starred values were filed as active, the others as inactive; i = inactive; ? = inconclusive; . = no result shown; [ ] = remark or other dose. Hits are enriched below; roughly 19% of the tested compounds scored in any of these assays. The call rests on the fitted dose curve; in most records, active means well fitted curve in the direction sought with a large enough effect; inconclusive means small, poorly fitted or top-dose-only effect, or another doubt; inactive means no such curve, though single readings can be large; an effect the other way counts as inactive or inconclusive. Unless noted, on the % scale 0 is the no-effect control and ±100 the full control effect; potency means the concentration at half of the fitted maximal effect.

SMILES	HT1080 IDH1KD tx	KB-V1 MDR tox	DT40 TDP1 no CPT	KB-3-1 cytotox	DT40 TDP1 CPT	HT1080NT lethal
Cc1ccc2c(=O)c(C(=O)c3ccc(F)cc3)cn(CC(=O)NCCc3ccccc3)c2n1	.	i	-21.4%	i	-24.6%	.
CCC(C)[C@H](NC(=O)[C@@H]1CSC2c3ccccc3C(=O)N21)C(=O)N1CCCCC1 (some centres undefined)	6.3%	i	14.0%	i	-22.8%	-2.3%
Cc1cc(C)cc(OCC(=O)OCc2nnc(-c3ccccc3)o2)c1	4.9%	i	18.4%	i	-3.0%	10.6%
COc1ccc(C(=O)Nc2cccc(C)c2)cc1	2.3%	i	2.7%	i	-2.0%	-0.7%
O=C(Nc1ccc(OC(F)(F)F)cc1)c1cc(-c2ccc(Cl)cc2)on1	.	i	-20.9%	i	-14.9%	.
CN(CCOc1ccc(Cl)cc1)C(=O)c1cc([N+](=O)[O-])ccc1N1CCOCC1	2.6%	?	11.6µM*	i	20.6µM*	-2.1%
COc1cc(CNC(C)c2ccccc2)cc(Cl)c1OCC(=O)Nc1ccccc1 (centres undefined)	-26.1%	i	25.9µM*	i	9.2µM*	?
Cc1ccc(NC(=O)c2nc(S(C)(=O)=O)ncc2N(Cc2ccccc2)Cc2ccco2)c(C)c1	.	i	18.4µM*	i	13µM*	.
CCCOc1ccccc1NC(=O)/C=C/C(N)=O	10µM*	i	2.51µM*	i	1.26µM*	?
C=CCn1c(C)cc(C(=O)Cn2ncc(Cl)c(Cl)c2=O)c1C	3.26µM*	?	4.11µM*	?	5.8µM*	?
O=C(NC1CCCCC1)c1cccc(N2C(=O)CCC2=O)c1	4.1%	i	-7.7%	i	-0.9%	12.0%
O=C(Nc1cccc2ccccc12)c1cccc([N+](=O)[O-])c1	8.5%	i	-13.4%	i	-6.3%	0.4%
COc1ccc(CNC(=O)N2CCN(c3cccc(Cl)c3)CC2)cc1OC	-4.8%	?	?	i	?	5.2%
Cc1cccc(-n2c(-c3ccccc3)cn3c4c(=O)[nH]c(=O)n(C)c4nc23)c1	.	?	.	i	.	.
Cc1cc(C)c2c(CN3CCN(c4ccccc4F)CC3)cc(=O)oc2c1	13.8%	i	?	i	23.1µM*	18.9%
COc1ccc(N2CCN(c3nc4cc(C)ccc4cc3C=O)CC2)cc1	4.2%	i	?	i	?	9.2%
Cc1ccc(/C=C/C(=O)N2CCN(S(=O)(=O)c3cccs3)CC2)o1	15.8%	i	-7.2%	i	5.4%	6.1%
O=C(Nc1ccccc1F)c1coc(=O)c(Br)c1	7.1%	i	1.64µM*	i	0.517µM*	1.7%
COc1ccccc1Nc1nn2c(=O)c3ccc(C(=O)NC4CCC(C)CC4)cc3nc2s1 (centres undefined)	.	?	5.17µM*	i	5.8µM*	.
CCCn1c(N2CCN(C(=O)/C=C/C(=O)O)CC2)nc2ccccc21	8.3%	i	19.8%	i	2.7%	-1.9%
O=C1C2C3C=CC(c4ccccc4)(C2C(=O)N1c1cccc(Cl)c1)C1C(=O)N(c2cccc(Cl)c2)C(=O)C31 (centres undefined)	-17.1%	i	14.6µM*	?	14.6µM*	-10.0%
Cc1ccc(C)c(NC(=O)C(Sc2nncn2C)c2ccccc2)c1 (centres undefined)	11.9%	14.6µM*	-7.6%	i	2.4%	4.4%
CC(C)c1ccc(N=C2N=C(N)c3ccccc32)cc1	?	?	?	?	?	18.4µM*
Oc1ccc(Br)c(CN2CCN(c3ncc(Cc4ccccc4)cn3)CC2)c1	?	18.4µM*	?	20.6µM*	?	?
CCCCN(CCCC)C1=Nc2ccccc2N/C1=C(/C#N)C(=O)OCC	-6.2%	i	20.6µM*	i	20.6µM*	4.1%
SMILES	HT1080 IDH1KD tx	KB-V1 MDR tox	DT40 TDP1 no CPT	KB-3-1 cytotox	DT40 TDP1 CPT	HT1080NT lethal
CCCn1ccc2c(OCC(=O)Nc3ccccc3OCC)cccc2c1=O	.	?	11.6µM*	i	20.6µM*	.
COc1cc2nc(CN(CCO)C3CS(=O)(=O)CC3O)nc(N3CCCCC3)c2cc1OC (centres undefined)	.	.	-3.8%	.	-5.5%[9.04 µM]	.
COc1cccc(CNC(=O)[C@@H]2CCCN2C(=O)[C@H]2CCCCN2C(=O)c2ccccc2)c1	3.9%	i	-19.3%	i	-12.4%	20.3%
CCCCCc1nc2c(=O)n(C)c3ccccc3c2o1	1.1%	i	?	i	-23.5%	-5.5%
CC(C)c1ccc(NC(=S)NCCc2c[nH]c3ccccc23)cc1	?	?	25.9µM*	?	?	-25.6%
CCN(c1ccccc1)S(=O)(=O)c1cccc(C(=O)NCC(c2cccs2)N2CCOCC2)c1 (centres undefined)	-0.3%	?	?	?	20.6µM*	5.8%
COc1ccc(S(=O)(=O)N(Cc2ccccc2)Cc2nc(-c3ccccc3)no2)cc1	12.5%	i	18.4µM*	i	14.6µM*	7.2%
Cc1cc(NC(=O)COC(=O)c2cc([N+](=O)[O-])ccc2N2CCOCC2)ccc1Br	?	?	16.4µM*	?	?	?
COc1cc(CCC(=O)OCC(=O)Nc2cccc(S(=O)(=O)N(C)C)c2)cc(OC)c1OC	1.4%	i	6.4%	i	-8.4%	-2.0%
CC(=O)Nc1ccc(Oc2ccccc2)cc1	-3.0%	i	2.2%	i	2.2%	0.4%
Cc1ccc(C)c(N2CCN(C(=O)c3ccc4c(=O)n(CCc5ccccc5)c(=O)[nH]c4c3)CC2)c1	.	i	16.4µM*	i	20.6µM*	.
CCN(CC)CCn1nc(C)nc1-c1ccccc1O	4.1%	?	-8.1%	i	-7.2%	0.6%
C=C1C(=O)C=C[C@]2(C)C[C@@H]3OC(=O)[C@](C)(O)[C@H]3C[C@@H]12	?	?	1.3µM*	?	1.84µM*	?
O=C(Nc1ccc2oc(-c3cc(Br)ccc3Cl)nc2c1)c1cc2ccccc2o1	.	.	10.3µM*	.	16.4µM*	.
Cc1ccc(CNC(=O)CCCCn2c(=O)c3ccccc3n(Cc3ccc(Cl)cc3)c2=O)cc1	.	i	?	i	-4.7%	.
